Rows were chosen to be rich in hits. Some 12% of all compounds tested hit in one or more screens of this group.
Pf growth 48h = Primary qHTS for delayed death inhibitors of the malarial parasite plastid, 48 hour incubation. P. falciparum luciferase growth in erythrocytes, 48 h. actives 5.9% (n = 310,000). AID 504832, 2011. Potency, µM (top dose mostly 28.7 µM), for the others: at the highest dose activity change, negative = inhibition, usual class: inhibitors; note: % is set by controls: 0 for no effect and ±100 for the full control effect
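Compounds are pin-transferred into medium, infected erythrocytes (2% hematocrit, 0.1% parasitemia final) are added, and plates sit one parasite generation at 37 C in 5% CO2. Detection reagent is then added and luminescence measured.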
Sm TGR inh = qHTS Assay for the Inhibitors of Schistosoma Mansoni Peroxiredoxins. AID 485364, 2010. purified TGR, DTNB reduction, TNB absorbance 405 nm. actives 3% (n = 360,000). Schistosoma mansoni thioredoxin glutathione reductase (TGR), Q962Y6. Potency, µM (series often up to 114 µM), without a hit: at the top dose activity change, negative = inhibition, actives largely listed as inhibitors; note: % is set by controls: 0 for no effect and ±100 for the full control effect; nearly all actives have a fitted effect of over 60% in size
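Kinetic colorimetric format: TGR-catalysed, NADPH-driven DTNB reduction monitored via TNB absorbance. Enzyme dispensed at 20 nM; compound exposure 15 min at room temperature before reaction start.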
SARS PLpro yeast = qHTS of Yeast-based Assay for SARS-CoV PLP; S. cerevisiae expressing SARS-CoV PLpro, growth rescue; Potency, µM (doses to about 32.9 µM), for inactives: at the top dose activity, positive = growth rescue, actives largely listed as activators; actives 0.19% (n = 330,000); AID 485353, 2010; calls by dose curve; note: 0% is about no effect; nearly all actives have a fitted effect of over 55% in size
Pf growth 96h = Primary qHTS for delayed death inhibitors of the malarial parasite plastid, 96 hour incubation; P. falciparum luciferase reporter growth, 96 h; Potency, µM (doses to about 28.7 µM), for the others: top-dose activity change, negative = inhibition, hits mostly inhibitors; actives 6.9% (n = 320,000); AID 504834, 2011; note: % is set by controls: 0 for no effect and ±100 for the full control effect
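Compounds incubated with erythrocytes infected by luciferase-expressing P. falciparum (2% hematocrit, 0.05% parasitemia final) for 96 hours, 37 C in 5% CO2. Growth inhibition scored as decreased luciferase luminescence.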
* hit, by the source's call; ? = inconclusive; . = no result given; [ ] = remark or other dose. Unless noted, calls come from the whole dose curve; as a rule, active = well fitted curve in the direction sought with a large enough effect; inconclusive = small, poorly fitted or top-dose-only effect, or another doubt; inactive = no such curve, though single readings can be large; an effect the other way counts as inactive or inconclusive. Potency is the fitted concentration of half-maximal effect.

SMILES	Pf growth 48h	Sm TGR inh	SARS PLpro yeast	Pf growth 96h
CCOc1ccccc1CNC(=O)Cn1c(=O)oc2ccccc21	.	-5%	-3%	-31%
CCOC(=O)N1CCN(C(=O)c2ccc3nc4ccsc4c(=O)n3c2)CC1	2%	0%	8%	8.3µM*
COc1cc(OC)c2ccc(=O)oc2c1C(CCN1CCN(c2ccccc2)CC1)c1ccc(N(C)C)cc1 (stereo unspecified)	12µM*	-24%	1%	10µM*
CCCCN1CC(c2nc3ccccc3n2CCCCOc2ccccc2C)CC1=O (stereo unspecified)	.	0%	.	.
Cc1nc(N2CCC(C)CC2)c2c(C)c(C(=O)O)sc2n1	9%	2%	-11%	-6%
CC1=C(c2ccc(C)c(C)c2)S(=O)(=O)N(Cc2ccc(C(=O)Nc3cc(F)ccc3F)cc2)C1=O	.	-7%	.	.
O=C(NCCc1ccccc1)Nc1cccc(Cl)c1	-4%	-5%	-38%	2.9µM*
CC1=C(C)CC(C(=O)NCc2cccc(Cl)c2)C(C(=O)O)C1 (stereo unspecified)	10%	1%	-2%	13µM*
CCOC(=O)N1CCN(C(=O)c2cccn3c(=O)c4sccc4nc23)CC1	27%	-9%	1%	2.3µM*
NS(=O)(=O)c1ccc(N=Nc2c(O)[nH]c(=S)[nH]c2=O)cc1	?	-7%	0%	?
COc1ccc(O)c(C(=O)c2coc(=N)c(C(=O)Nc3ccc(SC(F)F)cc3)c2)c1	?	5%	1%	2.3µM*
CC(=O)N1CCC2(CC1)C(C#N)=C(N)Oc1n[nH]c(C(F)(F)F)c12	-1%	28µM*	1%	2%
CCN(CC)CCN(C(=O)c1ccc(C(=O)OC)cc1)c1nc2ccc(Cl)cc2s1	.	2%	.	.
CCc1ccc(OCC(=O)NC(NC(=S)Nc2ccccc2C)C(Cl)(Cl)Cl)cc1 (stereo unspecified)	?	8%	11%	?
O=C(O)CCc1ccc(-c2cccs2)n1CC(=O)Nc1ccccc1C(F)(F)F	-21%	?	-1%	25%
CC(C)OP(=O)(OC(C)C)C1(O)C(=O)Nc2ccccc21 (stereo unspecified)	-1%	-26%	-1%	2.6µM*
COc1cc(-n2nnnc2SCC(=O)N2CCN(c3ccc(F)cc3)CC2)c(OC)cc1Cl	15µM*	4%	4%	.
O=C1COc2cc(S(=O)(=O)NCc3ccco3)c(Cl)cc2N1	?	16µM*	1%	-5%
CN(C)CCC(=O)N1c2ccccc2Sc2ccc(C(F)(F)F)cc21	29%	?	-5%	0%
O=C(Nc1ccc(Cn2cccn2)cc1)c1ccc(COc2ccccc2Br)cc1	-30%	10%	-7%	12µM*
CC1CCc2[nH]c3ccc(C(=O)N(C)CC(=O)Nc4ccc(F)cc4)cc3c2C1 (stereo unspecified)	1%	4%	3%	24%
O=C(N1CCN(CCO)CC1)N1c2ccccc2CCc2ccccc21	-4%	0%	-5%	-10%
Cc1ccc(C(=O)NCC(=O)OCC(=O)NC(C)C2CC3CCC2C3)cc1 (stereo unspecified)	-1%	-26%	-1%	69%
Cc1cccc(N2CCN(C(=O)COc3cc(=O)n(C)c4ccccc34)CC2)c1C	12µM*	-15%	-5%	?
Cc1nc2c(c(C)c1CCC(=O)N1CCN(c3ccccc3)CC1)c(=O)n(C)c(=O)n2C	.	-6%	.	.
SMILES	Pf growth 48h	Sm TGR inh	SARS PLpro yeast	Pf growth 96h
CC1CN=C(Nc2ccc(N(C)C)cc2)S1 (stereo unspecified)	17%	-12%	2%	2.1µM*
COc1ccccc1NC(=O)Cn1c(=O)n(-c2ccc(C)cc2)c(=O)c2ccc(C(=O)NCc3ccco3)cc21	.	-14%	.	.
CC(=O)Nc1ccc(OCC(=O)c2cc(C)ccc2C)cc1	.	-3%	3%	9.3µM*
Nc1nc(CSC(=S)N2CCOCC2)nc(Nc2ccccc2)n1	196%	-3%	21%	13%
Cc1ccc(C)c(N2CCN(C(=O)CCCOc3cc(=O)n(C)c4ccccc34)CC2)c1	?	2%	1%	.
COc1cccc(NC(=O)CC(=O)c2ccc([N+](=O)[O-])cc2)c1	-13%	13%	-1%	36%
COc1cccc(-c2nc(CS(=O)CC(=O)O)c(C)o2)c1 (stereo unspecified)	.	?	8%	59%
Cc1ccccc1CN1CCCN(CC(=O)Nc2c(C)cccc2C)S1(=O)=O	.	0%	.	.
CCOC(=O)C1=C(C)N(C2CCCCC2)C(=O)C1	?	-28%	3%	.
Cc1occc1-c1nnc(-c2cc([N+](=O)[O-])cc([N+](=O)[O-])c2)o1	10µM*	-6%	-5%	29%
CN(C)CCN(CC1CCCN(Cc2ccccc2F)C1)C(=O)c1ccc(Cl)cc1 (stereo unspecified)	?	-3%	0%	13µM*
COc1ccc(C2SCCN2C(=S)Nc2cccc(Cl)c2)cc1 (stereo unspecified)	2.3µM*	-5%	8%	2.1µM*
CC1=C(C(=O)Nc2ccccc2)C2(CCCCC2)C(C(N)=O)C(=S)N1 (stereo unspecified)	-6%	-10%	30%	38%
CCOCCCN(Cc1ccco1)S(=O)(=O)c1cc2c(cc1Cl)NC(=O)CO2	.	18µM*	.	.
O=P(Oc1ccccc1)(Oc1ccccc1)C(Nc1ccccc1)c1ccccc1 (stereo unspecified)	?	8%	-20%	1.7µM*
COc1cc([C@@H]2CC=C(C(=O)O)[C@H](c3ccccc3)N2S(=O)(=O)c2ccc(C)cc2)cc(OC)c1OC	3.3µM*	-6%	-8%	8.3µM*
COc1ccc(C(=O)N2CCN(c3ccc([N+](=O)[O-])c(NCCc4ccc(OC)c(OC)c4)c3)CC2)cc1	10µM*	1%	4%	4.7µM*
OCCN1CCN(CCCN2c3ccccc3C=Cc3ccccc32)CC1	6.7µM*	.	.	6µM*
O=C(NCCc1ccc(Cl)cc1)Nc1ccc(F)cc1	15µM*	.	-2%	-1%
COc1cc(OC)c2c(-c3ccccc3)cc(=O)oc2c1C(CCN1CCN(c2ccccc2)CC1)c1ccc(N(C)C)cc1 (stereo unspecified)	5.2µM*	-21%	-3%	4.1µM*
COc1ccc(C)cc1NC(=O)CSc1ccc(-c2sc(C)nc2C)nn1	12µM*	5%	0%	1%
O=C(O)CCc1ccc(-c2ccc(Cl)cc2)n1CCC(=O)O	14%	22µM*	-5%	42%
Cc1ccc(N2C(=O)CC(c3ccccc3F)C3=C2COC3=O)cc1Cl (stereo unspecified)	.	5%	.	.
CCCCn1cc(S(=O)(=O)c2ccc(OC)cc2)c(=O)c2cc(F)c(N3CCCC3)cc21	.	3%	.	.
NS(=O)(=O)c1ccc(N=Nc2ccc(O)c3ncccc23)cc1	2.6µM*	56µM*	4%	?
Cc1ccc(N(CCC#N)C(=O)COC(=O)c2cc(C)oc2C)cc1	?	-2%	-4%	?

Assay outcomes as filed in PubChem BioAssay.
